Experimental data published in PubChem BioAssay AID686979 (National Center for Advancing Translational Sciences (NCATS), 2013).
Out of some 420,000 compounds screened, about 50,000 (12%) were called active. Where a call stands in place of a potency, no number is given. Roughly 26% stayed inconclusive and do not appear here. The sample holds actives, similar compounds and a random draw of the others, so the mix is not that of the screen. The call rests on the fitted dose curve; in most records, active means well fitted inhibition curve with a large enough effect; inconclusive means small, poorly fitted or top-dose-only effect; inactive means flat fitted curve, though single readings scatter.

Test: qHTS for Inhibitors of human tyrosyl-DNA phosphodiesterase 1 (TDP1): qHTS in cells in presence of CPT; further: nearly all actives have a fitted effect of over 55% in size
Settings: chicken DT40 Tdp1-/-;hTDP1 cells + 20 nM CPT, ATP luminescence, 48 h; series mostly up to 46.2 µM
Procedure, shortened: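 Cell growth measured by CellTiter-Glo luminescence after a minimum 48 h, 37 C compound exposure with 20 nM CPT in Tdp1-knockout DT40 cells stably expressing hTDP1, seeded 400/well; qHTS titration format.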
Potency means the concentration at half of the fitted maximal effect.

| Compound | Potency |
| --- | --- |
| COc1ccc(/C=C/c2c(-c3cccc(C)c3)oc3ccc(-c4ccc5c(c4)OCO5)cc23)cc1 | inactive |
| CC(=O)NN1C(=O)c2ccccc2NC1c1ccccc1 (stereo unspecified) | inactive |
| CN(C)CCN(C(=O)CN1C(=O)c2ccccc2C1=O)c1nc2cc3c(cc2s1)OCCO3 | inactive |
| Cc1ccc(S(=O)(=O)N(C)C)cc1NC(=O)c1n[nH]c(=O)c2ccccc12 | 18.4 µM (active) |
| O=C(NNC(=O)c1cnccc1C(F)(F)F)c1ccc(Cl)cc1 | inactive |
| O=c1c2c(-c3ccccc3)ccnc2[nH]n1-c1ccccc1 | inactive |
| COc1cccc(/C=C2\SC(=S)N(CCCC(=O)N3CCOCC3)C2=O)c1 | 18.4 µM (active) |
| COc1cc(OC)cc(C(=O)Nc2nnc(SCC(=O)NCC3CCCO3)s2)c1 (stereo unspecified) | inactive |
| Cc1nn2cc(-c3ccc(Cl)cc3)cnc2c1Br | inactive |
| Cc1cccc(-n2cc(CN3CCN(C(=O)c4ncn[nH]4)CC3)c(-c3cccc(F)c3)n2)c1 | inactive |
| O=C1N[C@H](Cc2ccccc2)C(=O)N[C@H]1Cc1cn(S(=O)(=O)c2ccccc2)c2ccccc12 | 13 µM (active) |
| CCOC(=O)c1c(NC(=O)NC(C)(C)C)sc2c1CCN(C)C2 | inactive |
| Cc1cccc(N=Nc2c(C)[nH]n(-c3ccccc3)c2=O)c1 | inactive |
| Cc1ccccc1C(=O)Nc1ccccc1NC(=O)c1ccccc1C | inactive |
| Cn1cc(C2OC(=O)c3ccccc32)c2ccccc21 (stereo unspecified) | inactive |
| CCN(CCO)C(=S)Nc1cc(C(=O)OC)ccc1C(=O)OC | inactive |
| Cc1cccnc1NC(=O)Cn1c(=O)oc2ccccc21 | inactive |
| COc1ccc(C(=O)c2oc3ccc(Br)cc3c2NC(C)=O)cc1 | inactive |
| CC(=O)c1ccc(N=C2SCCCN2C(=O)C2CCCCC2)cc1 | inactive |
| Cn1cc(CN2CCC(C(O)CCc3ccccc3)CC2)c(-c2ccccc2F)n1 (stereo unspecified) | inactive |
| CN(CC(=O)NCCc1ccc(S(N)(=O)=O)cc1)CC(=O)Nc1ccc(F)c(F)c1F | inactive |
